SMILES strings stand for the structures.

The target of test [1] is T1, Serine/threonine-protein kinase Nek9 (Homo sapiens) (UniProt Q8TD19).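 Further: each value is a mean percent inhibition of NEK9.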
T1 sequence (whole entry): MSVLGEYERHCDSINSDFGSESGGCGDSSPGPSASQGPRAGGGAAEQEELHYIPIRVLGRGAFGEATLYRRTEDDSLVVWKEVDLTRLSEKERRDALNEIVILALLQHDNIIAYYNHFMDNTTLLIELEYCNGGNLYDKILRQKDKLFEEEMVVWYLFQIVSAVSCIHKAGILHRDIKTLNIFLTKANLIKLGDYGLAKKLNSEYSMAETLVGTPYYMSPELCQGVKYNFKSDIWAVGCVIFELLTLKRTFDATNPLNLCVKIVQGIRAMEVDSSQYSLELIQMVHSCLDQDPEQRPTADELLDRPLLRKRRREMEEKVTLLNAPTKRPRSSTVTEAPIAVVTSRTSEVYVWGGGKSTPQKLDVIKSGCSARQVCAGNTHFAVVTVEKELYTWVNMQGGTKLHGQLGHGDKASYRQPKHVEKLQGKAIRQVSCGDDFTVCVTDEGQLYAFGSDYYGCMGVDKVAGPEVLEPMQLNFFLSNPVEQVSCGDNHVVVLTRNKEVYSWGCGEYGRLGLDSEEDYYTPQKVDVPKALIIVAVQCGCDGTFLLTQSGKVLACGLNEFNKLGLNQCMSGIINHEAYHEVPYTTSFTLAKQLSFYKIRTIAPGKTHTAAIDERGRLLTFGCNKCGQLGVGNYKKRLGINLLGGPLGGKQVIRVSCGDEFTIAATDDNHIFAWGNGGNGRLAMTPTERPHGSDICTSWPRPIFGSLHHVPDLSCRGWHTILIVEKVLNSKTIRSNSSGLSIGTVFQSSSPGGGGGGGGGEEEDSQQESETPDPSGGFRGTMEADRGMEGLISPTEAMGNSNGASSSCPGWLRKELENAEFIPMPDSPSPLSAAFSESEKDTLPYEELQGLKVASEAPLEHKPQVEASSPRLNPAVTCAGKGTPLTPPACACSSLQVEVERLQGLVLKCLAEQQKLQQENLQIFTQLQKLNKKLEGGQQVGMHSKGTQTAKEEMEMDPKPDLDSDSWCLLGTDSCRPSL
As to conditions: at 1 µM.

The target in test [2] is Serine/threonine-protein kinase PLK1 (Homo sapiens) (UniProt P53350). Conditions: at 0.1 µM.
Test [3] has the same target. As to conditions: at 1 µM.
In test [4] the target is T2, Dual specificity protein kinase TTK (Homo sapiens) (UniProt P33981).
T2 sequence (whole entry): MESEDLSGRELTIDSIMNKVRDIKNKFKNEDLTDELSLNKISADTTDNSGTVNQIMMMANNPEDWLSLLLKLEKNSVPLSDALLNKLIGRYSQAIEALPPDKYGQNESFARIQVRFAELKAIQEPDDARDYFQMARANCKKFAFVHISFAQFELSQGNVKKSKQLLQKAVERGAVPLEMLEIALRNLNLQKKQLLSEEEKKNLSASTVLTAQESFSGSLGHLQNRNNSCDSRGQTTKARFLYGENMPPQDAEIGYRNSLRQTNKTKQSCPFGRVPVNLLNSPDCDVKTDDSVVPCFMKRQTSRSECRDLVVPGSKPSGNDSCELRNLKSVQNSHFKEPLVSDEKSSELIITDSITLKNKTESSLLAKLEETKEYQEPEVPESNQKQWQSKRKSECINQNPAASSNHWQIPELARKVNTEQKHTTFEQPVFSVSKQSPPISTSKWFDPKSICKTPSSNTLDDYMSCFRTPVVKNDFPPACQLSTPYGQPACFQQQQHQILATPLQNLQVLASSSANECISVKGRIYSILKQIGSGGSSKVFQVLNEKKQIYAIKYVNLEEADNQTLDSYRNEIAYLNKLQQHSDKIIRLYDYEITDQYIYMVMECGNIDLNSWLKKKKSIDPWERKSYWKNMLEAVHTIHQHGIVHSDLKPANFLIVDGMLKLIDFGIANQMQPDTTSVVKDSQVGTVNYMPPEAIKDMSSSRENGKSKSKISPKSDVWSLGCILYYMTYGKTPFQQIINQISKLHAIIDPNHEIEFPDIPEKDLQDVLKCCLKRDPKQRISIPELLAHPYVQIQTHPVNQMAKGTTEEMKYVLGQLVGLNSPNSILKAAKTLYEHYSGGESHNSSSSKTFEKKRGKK
Conditions: at 0.1 µM.

The test system of test [5] is T3, Receptor-type tyrosine-protein kinase FLT3 (Homo sapiens), P36888 [D835Y].
T3 sequence (whole entry): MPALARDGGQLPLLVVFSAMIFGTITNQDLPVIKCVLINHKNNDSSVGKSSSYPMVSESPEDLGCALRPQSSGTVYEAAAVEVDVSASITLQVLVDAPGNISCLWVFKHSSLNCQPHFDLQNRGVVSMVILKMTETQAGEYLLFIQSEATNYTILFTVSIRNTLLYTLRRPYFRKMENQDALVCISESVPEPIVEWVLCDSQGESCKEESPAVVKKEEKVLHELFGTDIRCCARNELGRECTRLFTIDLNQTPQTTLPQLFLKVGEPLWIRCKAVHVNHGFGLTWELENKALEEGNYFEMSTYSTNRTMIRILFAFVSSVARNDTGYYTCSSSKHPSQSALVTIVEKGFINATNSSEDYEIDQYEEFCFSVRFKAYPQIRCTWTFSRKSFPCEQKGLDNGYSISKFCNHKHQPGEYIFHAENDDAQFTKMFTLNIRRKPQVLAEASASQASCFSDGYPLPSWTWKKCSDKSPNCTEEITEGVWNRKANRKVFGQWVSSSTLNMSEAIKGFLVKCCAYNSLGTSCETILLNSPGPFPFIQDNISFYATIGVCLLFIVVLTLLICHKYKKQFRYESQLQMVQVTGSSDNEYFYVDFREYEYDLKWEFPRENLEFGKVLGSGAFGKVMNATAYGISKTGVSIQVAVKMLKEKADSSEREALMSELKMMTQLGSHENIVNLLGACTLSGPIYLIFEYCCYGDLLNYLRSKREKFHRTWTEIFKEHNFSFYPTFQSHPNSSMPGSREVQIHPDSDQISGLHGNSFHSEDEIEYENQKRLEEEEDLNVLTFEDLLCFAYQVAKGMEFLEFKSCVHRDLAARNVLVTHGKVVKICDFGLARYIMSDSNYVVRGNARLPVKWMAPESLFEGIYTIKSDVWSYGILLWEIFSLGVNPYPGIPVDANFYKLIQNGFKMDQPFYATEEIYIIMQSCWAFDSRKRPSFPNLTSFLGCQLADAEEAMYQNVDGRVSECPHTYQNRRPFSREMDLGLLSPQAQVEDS
Conditions: at 1 µM.

The target in test [6] is Vascular endothelial growth factor receptor 3 (Homo sapiens) (UniProt P35916). Conditions: at 0.1 µM.
Sequence of Vascular endothelial growth factor receptor 3 (Homo sapiens) (P35916 whole entry): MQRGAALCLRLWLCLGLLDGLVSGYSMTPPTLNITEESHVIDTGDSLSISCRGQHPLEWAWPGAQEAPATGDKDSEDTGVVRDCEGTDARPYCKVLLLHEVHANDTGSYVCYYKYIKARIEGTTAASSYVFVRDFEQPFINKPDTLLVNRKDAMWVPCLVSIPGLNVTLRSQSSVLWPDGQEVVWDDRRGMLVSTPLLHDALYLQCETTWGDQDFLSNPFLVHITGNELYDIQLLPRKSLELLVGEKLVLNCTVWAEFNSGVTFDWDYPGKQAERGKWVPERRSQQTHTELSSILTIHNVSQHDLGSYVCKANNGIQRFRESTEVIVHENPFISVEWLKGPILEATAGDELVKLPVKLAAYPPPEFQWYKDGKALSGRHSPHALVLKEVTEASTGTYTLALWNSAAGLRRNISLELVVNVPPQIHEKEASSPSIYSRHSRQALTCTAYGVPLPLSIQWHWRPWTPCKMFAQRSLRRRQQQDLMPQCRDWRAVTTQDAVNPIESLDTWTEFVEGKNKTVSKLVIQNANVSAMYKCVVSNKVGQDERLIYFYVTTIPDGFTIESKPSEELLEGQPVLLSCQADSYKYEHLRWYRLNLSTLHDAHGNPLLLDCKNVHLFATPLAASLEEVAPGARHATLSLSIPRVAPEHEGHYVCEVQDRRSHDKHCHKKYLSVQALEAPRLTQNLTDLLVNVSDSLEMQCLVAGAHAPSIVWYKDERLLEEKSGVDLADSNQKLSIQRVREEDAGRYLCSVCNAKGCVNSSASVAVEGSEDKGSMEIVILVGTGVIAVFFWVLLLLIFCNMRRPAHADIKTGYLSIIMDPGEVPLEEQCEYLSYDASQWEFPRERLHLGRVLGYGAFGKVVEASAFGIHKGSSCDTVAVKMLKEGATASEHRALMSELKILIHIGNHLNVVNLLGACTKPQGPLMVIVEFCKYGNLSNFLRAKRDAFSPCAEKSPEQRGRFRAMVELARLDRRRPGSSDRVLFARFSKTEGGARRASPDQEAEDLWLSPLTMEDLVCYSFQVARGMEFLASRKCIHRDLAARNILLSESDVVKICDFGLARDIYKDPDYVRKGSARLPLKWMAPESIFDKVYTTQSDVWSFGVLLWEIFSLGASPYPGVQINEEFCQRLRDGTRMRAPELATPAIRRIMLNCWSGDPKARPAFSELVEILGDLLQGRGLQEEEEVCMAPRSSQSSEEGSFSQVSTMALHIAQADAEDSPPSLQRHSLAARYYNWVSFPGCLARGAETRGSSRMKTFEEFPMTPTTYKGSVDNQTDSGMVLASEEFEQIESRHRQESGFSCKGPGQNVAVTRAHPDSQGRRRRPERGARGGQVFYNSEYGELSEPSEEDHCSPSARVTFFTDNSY
Test [7] has the same target. Conditions: at 1 µM.
Test [8] has as its target Macrophage colony-stimulating factor 1 receptor (Homo sapiens) (UniProt P07333). Conditions: at 0.1 µM.
Test [9] shares this target. As to conditions: at 1 µM.
Test [10] has as its target Tyrosine-protein kinase Fyn (Homo sapiens) (UniProt P06241). As to conditions: at 0.1 µM.
Test [11] shares this target. Conditions: at 1 µM.
The target of test [12] is Tyrosine-protein kinase HCK (Homo sapiens) (UniProt P08631). Conditions: at 0.1 µM.
Test [13] shares this target. As to conditions: at 1 µM.
Test [14] addresses Insulin-like growth factor 1 receptor (Homo sapiens) (UniProt P08069). As to conditions: at 0.1 µM.
Test [15] shares this target. As to conditions: at 1 µM.
The target in test [16] is Insulin receptor (Homo sapiens) (UniProt P06213). As to conditions: at 0.1 µM.
Sequence of Insulin receptor (Homo sapiens) (P06213 28-758 limits assumed): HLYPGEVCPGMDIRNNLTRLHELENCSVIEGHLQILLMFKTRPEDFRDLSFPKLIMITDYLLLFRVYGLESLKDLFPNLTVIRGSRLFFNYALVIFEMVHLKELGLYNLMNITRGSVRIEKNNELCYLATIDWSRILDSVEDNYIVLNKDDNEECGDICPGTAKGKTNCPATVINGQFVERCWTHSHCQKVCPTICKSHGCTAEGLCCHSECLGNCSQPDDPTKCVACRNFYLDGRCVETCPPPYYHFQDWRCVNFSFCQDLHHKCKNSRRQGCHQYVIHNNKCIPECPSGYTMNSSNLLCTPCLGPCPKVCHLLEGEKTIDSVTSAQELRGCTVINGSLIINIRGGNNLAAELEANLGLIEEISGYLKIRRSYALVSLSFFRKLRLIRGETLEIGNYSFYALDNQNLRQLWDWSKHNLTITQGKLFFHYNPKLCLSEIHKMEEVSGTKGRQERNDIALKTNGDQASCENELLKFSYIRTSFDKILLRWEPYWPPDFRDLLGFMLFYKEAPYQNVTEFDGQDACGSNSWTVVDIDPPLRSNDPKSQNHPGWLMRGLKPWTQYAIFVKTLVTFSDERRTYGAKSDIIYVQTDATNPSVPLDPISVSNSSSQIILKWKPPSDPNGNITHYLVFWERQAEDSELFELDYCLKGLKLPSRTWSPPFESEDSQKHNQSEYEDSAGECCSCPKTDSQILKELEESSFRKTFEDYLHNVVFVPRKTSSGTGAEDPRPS
Sequence of Insulin receptor (Homo sapiens) (P06213 763-1382 limits assumed): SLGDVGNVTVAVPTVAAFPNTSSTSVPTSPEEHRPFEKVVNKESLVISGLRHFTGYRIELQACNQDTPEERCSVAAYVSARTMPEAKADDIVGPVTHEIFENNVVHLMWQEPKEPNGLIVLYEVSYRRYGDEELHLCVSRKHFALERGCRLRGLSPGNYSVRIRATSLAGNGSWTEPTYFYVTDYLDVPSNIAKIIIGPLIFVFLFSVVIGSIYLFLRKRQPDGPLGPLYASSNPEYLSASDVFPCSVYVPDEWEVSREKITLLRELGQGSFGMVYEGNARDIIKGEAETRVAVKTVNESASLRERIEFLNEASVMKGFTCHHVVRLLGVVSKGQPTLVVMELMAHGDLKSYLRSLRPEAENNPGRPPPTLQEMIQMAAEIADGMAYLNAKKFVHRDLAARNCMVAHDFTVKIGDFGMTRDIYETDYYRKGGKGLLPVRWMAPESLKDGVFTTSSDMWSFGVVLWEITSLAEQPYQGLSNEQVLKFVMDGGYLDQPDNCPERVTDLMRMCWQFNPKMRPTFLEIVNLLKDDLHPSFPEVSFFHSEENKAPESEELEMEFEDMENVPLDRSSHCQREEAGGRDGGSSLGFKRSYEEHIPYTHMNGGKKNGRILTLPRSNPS
Test [17] shares this target. As to conditions: at 1 µM.
The target of test [18] is Insulin receptor-related protein (Homo sapiens) (UniProt P14616). As to conditions: at 0.1 µM.
Test [19] has the same target. As to conditions: at 1 µM.
In test [20] the target is T4, Tyrosine-protein kinase ITK/TSK (Homo sapiens) (UniProt Q08881).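 Further: mean percent inhibition of ITK from the GSK PKIS screen.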
T4 sequence (whole entry): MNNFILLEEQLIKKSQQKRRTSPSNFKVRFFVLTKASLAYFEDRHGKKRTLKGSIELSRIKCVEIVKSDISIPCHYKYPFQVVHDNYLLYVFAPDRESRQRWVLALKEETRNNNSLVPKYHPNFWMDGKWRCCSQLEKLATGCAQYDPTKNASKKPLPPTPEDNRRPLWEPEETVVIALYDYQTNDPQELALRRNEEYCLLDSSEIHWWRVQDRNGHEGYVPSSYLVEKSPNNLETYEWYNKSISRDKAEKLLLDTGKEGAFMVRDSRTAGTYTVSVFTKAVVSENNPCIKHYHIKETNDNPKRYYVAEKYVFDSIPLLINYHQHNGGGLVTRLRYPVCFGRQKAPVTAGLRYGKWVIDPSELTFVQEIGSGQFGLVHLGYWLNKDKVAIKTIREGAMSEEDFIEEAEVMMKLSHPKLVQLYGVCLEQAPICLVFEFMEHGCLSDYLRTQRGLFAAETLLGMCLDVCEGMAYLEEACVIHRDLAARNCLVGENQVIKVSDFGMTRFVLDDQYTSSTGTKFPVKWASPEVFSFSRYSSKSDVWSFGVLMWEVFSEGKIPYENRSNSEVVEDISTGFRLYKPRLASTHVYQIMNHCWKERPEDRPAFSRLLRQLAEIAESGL
As to conditions: at 0.1 µM.

Sequence of Macrophage colony-stimulating factor 1 receptor (Homo sapiens) (P07333 whole entry): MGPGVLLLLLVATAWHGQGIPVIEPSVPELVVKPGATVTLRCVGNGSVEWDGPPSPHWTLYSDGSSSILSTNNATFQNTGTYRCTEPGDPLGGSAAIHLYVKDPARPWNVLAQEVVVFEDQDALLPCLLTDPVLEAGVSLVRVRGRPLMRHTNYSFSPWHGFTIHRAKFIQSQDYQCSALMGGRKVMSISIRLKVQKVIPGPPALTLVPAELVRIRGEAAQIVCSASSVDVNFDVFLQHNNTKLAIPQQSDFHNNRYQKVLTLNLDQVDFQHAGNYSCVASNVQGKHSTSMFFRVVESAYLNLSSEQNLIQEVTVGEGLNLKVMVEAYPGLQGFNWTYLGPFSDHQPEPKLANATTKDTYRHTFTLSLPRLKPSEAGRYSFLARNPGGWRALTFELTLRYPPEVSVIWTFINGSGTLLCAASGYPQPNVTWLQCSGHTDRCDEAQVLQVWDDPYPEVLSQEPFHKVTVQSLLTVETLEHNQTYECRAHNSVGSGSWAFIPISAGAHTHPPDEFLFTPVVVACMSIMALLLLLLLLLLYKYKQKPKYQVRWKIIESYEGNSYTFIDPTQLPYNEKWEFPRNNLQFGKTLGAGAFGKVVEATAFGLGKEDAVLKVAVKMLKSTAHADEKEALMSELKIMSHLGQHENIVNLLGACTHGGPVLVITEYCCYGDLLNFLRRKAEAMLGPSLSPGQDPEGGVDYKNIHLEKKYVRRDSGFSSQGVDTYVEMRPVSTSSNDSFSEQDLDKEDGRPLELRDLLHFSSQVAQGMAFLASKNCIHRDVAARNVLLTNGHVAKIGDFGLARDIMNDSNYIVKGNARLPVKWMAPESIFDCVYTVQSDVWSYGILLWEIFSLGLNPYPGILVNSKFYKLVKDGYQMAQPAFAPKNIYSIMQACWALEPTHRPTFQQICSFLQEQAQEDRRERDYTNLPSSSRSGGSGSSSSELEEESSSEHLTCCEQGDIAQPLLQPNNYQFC
Sequence of Insulin-like growth factor 1 receptor (Homo sapiens) (P08069 31-736 limits assumed): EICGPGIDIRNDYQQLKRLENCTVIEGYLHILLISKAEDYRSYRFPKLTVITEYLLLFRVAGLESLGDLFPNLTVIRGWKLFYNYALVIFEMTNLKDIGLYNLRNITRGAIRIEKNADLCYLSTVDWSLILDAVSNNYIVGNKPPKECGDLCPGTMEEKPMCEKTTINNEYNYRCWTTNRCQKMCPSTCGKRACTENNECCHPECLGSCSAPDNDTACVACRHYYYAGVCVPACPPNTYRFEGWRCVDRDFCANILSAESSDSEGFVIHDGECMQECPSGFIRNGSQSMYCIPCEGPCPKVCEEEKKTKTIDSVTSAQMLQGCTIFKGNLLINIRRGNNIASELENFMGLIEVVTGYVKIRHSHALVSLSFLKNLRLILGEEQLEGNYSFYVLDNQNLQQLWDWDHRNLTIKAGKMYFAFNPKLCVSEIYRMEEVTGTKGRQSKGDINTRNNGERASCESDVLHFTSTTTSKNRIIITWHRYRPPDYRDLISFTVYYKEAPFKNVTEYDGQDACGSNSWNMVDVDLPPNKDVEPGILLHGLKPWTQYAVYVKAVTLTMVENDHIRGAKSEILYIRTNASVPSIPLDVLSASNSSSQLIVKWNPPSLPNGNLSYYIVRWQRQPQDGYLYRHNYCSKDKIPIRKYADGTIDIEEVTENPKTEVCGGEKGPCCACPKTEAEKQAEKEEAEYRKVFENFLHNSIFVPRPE
Sequence of Insulin-like growth factor 1 receptor (Homo sapiens) (P08069 741-1367 limits assumed): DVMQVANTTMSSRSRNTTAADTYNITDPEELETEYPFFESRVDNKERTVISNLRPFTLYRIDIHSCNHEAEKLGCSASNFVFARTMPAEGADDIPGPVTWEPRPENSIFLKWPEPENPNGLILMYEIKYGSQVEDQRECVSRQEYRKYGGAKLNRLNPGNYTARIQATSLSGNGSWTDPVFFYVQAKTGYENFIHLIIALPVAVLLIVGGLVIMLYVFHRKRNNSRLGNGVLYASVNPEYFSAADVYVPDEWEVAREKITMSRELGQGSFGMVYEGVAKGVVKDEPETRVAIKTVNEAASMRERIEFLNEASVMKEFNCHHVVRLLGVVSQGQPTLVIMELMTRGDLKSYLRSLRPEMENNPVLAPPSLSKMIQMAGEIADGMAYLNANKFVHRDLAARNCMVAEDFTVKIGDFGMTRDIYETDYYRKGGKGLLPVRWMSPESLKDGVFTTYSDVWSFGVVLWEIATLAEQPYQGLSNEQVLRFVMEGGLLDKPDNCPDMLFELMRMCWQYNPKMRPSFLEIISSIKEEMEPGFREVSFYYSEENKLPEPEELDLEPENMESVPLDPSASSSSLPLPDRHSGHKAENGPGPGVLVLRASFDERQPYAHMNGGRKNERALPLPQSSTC

Broadly, the inhibition is the change of the read-out against control, counted positive when it falls. Turning to `CC1=C(C(=O)Nc2ccc3[nH]nc(C)c3c2)C(c2ccc(C(F)(F)F)cc2)CC(=O)N1` (stereo not given), the inhibition was -5.55% in test [1]; 3.32% in test [2]; 0.85% in test [3]; 4.14% in test [4]; 5.4% in test [5]; 5.85% in test [6]. The inhibition in test [7] is 2.72%; in test [8], 1.56%; in test [9], 2.04%; in test [10], 2.88%; in test [11] it was 2.72%; in test [12], 4.64%. The inhibition in [13] is 9.34%; in test [14], 2.37%; in [15], 3.78%; in test [16], 0.03%; in [17], 1.72%; in test [18], 2.64%. The inhibition in test [19] was determined as 1.26%; in test [20], 1.81%.
On to `COc1ccc2ncn(-c3cc(O[C@H](C)c4ccccc4C(F)(F)F)c(C(N)=O)s3)c2c1`, for which the inhibition in test [1] was found to be 83.6%; in [2] it was 97%; in test [3], 99.2%; in [4], 0.16%; in test [5] it was 2.3%; in test [6], 1.9%. Moreover, the inhibition was 15% in test [7]; -0.05% in test [8]; 5.84% in [9]; 0.53% in test [10]; 5% in test [11]; 0.81% in [12]. Besides, the inhibition was 2.14% in test [13]; -0.28% in test [14]; -0.09% in [15]; 0.11% in [16]; 1.34% in test [17]; -2.16% in test [18]. Further, the inhibition in [19] was -0.27%; in test [20], 0.33%.
Consider `CN1CCC(n2cnc(-c3ccc(F)cc3)c2-c2ccnc(NCCO)n2)CC1`, for which the inhibition in [1] is 8.58%; in [2], 1.49%; in [3] it was 2.42%; in [4], -0.23%; in [5], 4.59%; in [6], 4.64%. Moreover, the inhibition was found to be 0.88% in test [7]; 3.25% in test [8]; 3.2% in [9]; 2.96% in test [10]; 1.8% in test [11]; 3.07% in test [12]. Further, the inhibition is 9.14% in test [13]; 3.65% in test [14]; 4.78% in test [15]; 2.63% in test [16]; 3.28% in [17]; 3.34% in [18]. Also, the inhibition amounted to 2.39% in test [19] and 1.66% in test [20].
Turning to `Cc1nnc(-c2cccc(-c3ccc(C(=O)NCC4CC4)cc3)c2)o1`, the inhibition turned out to be 7.69% in test [1]; 4.37% in test [2]; 3.89% in test [3]; 9.53% in test [4]; 0.86% in test [5]; 4.47% in test [6]. The inhibition in [7] is -1.03%; in test [8] it was 2.5%; in test [9] it was 1.96%; in test [10] it was 1.1%; in [11], 0.54%; in test [12], 5.93%. The inhibition was determined as 8.3% in test [13]; 3.76% in test [14]; 6.53% in test [15]; 9.39% in [16]; 5.71% in [17]; 4.48% in test [18]. The inhibition in [19] was 3.22%; in test [20], 0.99%.
`N#Cc1ccc2c(-c3ccnc(NC4CC4)n3)c(-c3ccc(F)cc3)nn2c1`: the inhibition in test [1] was 4.02%; in test [2], 2.66%; in test [3], 0.98%; in test [4], 2.64%; in test [5] it was 4.7%; in test [6], -1.37%. The inhibition is 4.18% in [7]; -2.75% in test [8]; 4.65% in [9]; -0.41% in test [10]; 0.92% in [11]; 1.95% in test [12]. Moreover, the inhibition in test [13] was 1.1%; in test [14], 1.58%; in test [15], -2.63%; in [16], 0.02%; in test [17] it was -1.67%; in test [18], -0.15%. Also, the values for the inhibition in [19] and in test [20] were 0.6% and 0.02%, respectively.

These data come from ChEMBL document CHEMBL1961873, “Compounds: GSK PKIS; Assays: Nanosyn kinase panel” (2012).
